High-throughput results deposited in PubChem BioAssay by National Center for Advancing Translational Sciences (NCATS).
A selection: hits, their analogues and other compounds. The true share with any hit is near 4.1%.
Sm TGR block = S. mansoni TGR enzyme inhibition. Q962Y6. purified TGR, DTNB reduction, TNB absorbance 405 nm. Potency, µM (doses to about 114 µM), usual class: inhibitors. actives 3% (n = 360,000); note: nearly all actives have a fitted effect of over 60% in size
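TGR 20 nM + NADPH 100 uM (dispensed conc.), cpd preinc 15 min RT; start with NADPH (500 uM addition) then DTNB (15 mM addition). Kinetic TNB absorbance, 405 nm filter. Four-parameter Hill fit across titration.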
AmpC detergent = inhibitors of E. coli AmpC beta-lactamase with detergent; P00811; AmpC hydrolysis of nitrocefin, absorbance 480 nm, 0.01% Triton; Potency, µM (titrated, usually from 114 µM), most hits filed as inhibitors; actives 0.041% (n = 370,000); note: nearly all actives have a fitted effect of over 25% in size
Target sequence (P00811 whole entry, looked up): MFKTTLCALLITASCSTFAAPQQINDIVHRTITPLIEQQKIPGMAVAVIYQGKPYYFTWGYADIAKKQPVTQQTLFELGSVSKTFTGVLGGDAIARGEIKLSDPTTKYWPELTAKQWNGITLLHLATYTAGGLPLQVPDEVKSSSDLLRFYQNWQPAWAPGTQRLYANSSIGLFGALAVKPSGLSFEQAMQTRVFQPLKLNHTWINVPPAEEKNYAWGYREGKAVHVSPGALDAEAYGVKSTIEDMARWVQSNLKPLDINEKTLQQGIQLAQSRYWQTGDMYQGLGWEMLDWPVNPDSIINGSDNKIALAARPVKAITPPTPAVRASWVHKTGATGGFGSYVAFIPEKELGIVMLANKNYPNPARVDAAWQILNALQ
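20 mM phosphate pH 7.0 + 0.01% (detergent screen) or 0.0001% Triton X-100; 5.3 nM AmpC reagent; cpd preinc 15 min RT; nitrocefin (800 uM stock) to start; A480 q20 s × 4 min; Activity was normalised to no-enzyme and no-compound control wells.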
AMA1 RON2 block = inhibitors of Plasmodium falciparum AMA1-RON2 interaction. AID 720542. Potency, µM (titrated, usually from 58.2 µM), usual class: inhibitors. actives 0.2% (n = 360,000). AlphaScreen AMA1-biotinylated RON2 peptide binding; note: nearly all actives have a fitted effect of over 45% in size
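AMA1 (3D7) with his tag at 25 nM final met compounds first, then biotinylated RON2 peptide at 25 nM; detection used donor plus acceptor beads, 10 µg/mL apiece, read by AlphaScreen after 30 min at room temperature.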
FMDV antiviral = blocks foot and mouth disease virus; Potency, µM (highest dose often 57.9 µM), hits mostly inhibitors; actives 1.2% (n = 410,000); FMDV antiviral cell-based qHTS; calls by dose curve; tested in HEK293T cells; note: read-out not given here; nearly all actives have a fitted effect of over 45% in size
AmpC no deterg = inhibitors of E. coli AmpC beta-lactamase without detergent; actives 0.52% (n = 330,000); Potency, µM (doses to about 57.1 µM), usual class: inhibitors; AmpC nitrocefin hydrolysis, absorbance 480 nm, 0.0001% Triton; note: nearly all actives have a fitted effect of over 20% in size
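AmpC (5.3 nM in the dispensed reagent) in 20 mM phosphate pH 7.0 with 0.01% (detergent screen) or 0.0001% Triton X-100 was preincubated with compounds for 15 min at room temperature. Nitrocefin was then added from an 800 uM solution, and hydrolysis was followed at 480 nm.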
Large screens that a line does not name were inactive. Unless noted, calls come from the whole dose curve; as a rule, active = well fitted curve in the direction sought with a large enough effect; inconclusive = small, poorly fitted or top-dose-only effect, or another doubt; inactive = no such curve, though single readings can be large; an effect the other way counts as inactive or inconclusive.

COc1cccc(OC)c1C(=O)Nc1ccc2c(c1)N(C(C)=O)CCC2	none (no result: AMA1 RON2 block, AmpC no deterg)
Cc1ccc(S(=O)(=O)CCC(=O)c2ccc(O)cc2O)cc1	Sm TGR block 0.447µM
Cc1c(C(=O)NCCc2ccc(Cl)cc2)sc2nc3n(c(=O)c12)CCC3	none
Cn1c(SCC(=O)N/N=C/C=C/c2ccco2)nc2ccccc21	Sm TGR block 22µM
C=CCn1c(SCC(=O)c2cccs2)nc2sc(CC)cc2c1=O	FMDV antiviral 20µM
O=C(CC1C(=O)NCCN1Cc1ccoc1)NCc1cccc(OC(F)(F)F)c1 (centres undefined)	Sm TGR block 25.1µM
Cc1cnc(-n2ncc(C(=O)NCCc3ccncc3)c2-c2cccs2)nc1-c1ccc(F)cc1	none (no result: Sm TGR block, AmpC detergent, AMA1 RON2 block, AmpC no deterg)
c1ccc(Nc2cccc(Nc3ccccc3)n2)cc1	Sm TGR block 2.82µM
O=C1c2cccc3c([N+](=O)[O-])ccc(c23)C(=O)N1c1ccc(Cl)cn1	Sm TGR block 14µM, FMDV antiviral 25µM
Cc1ccc(C(=O)Nc2cccc(-c3nc(CNC(=O)C4CCCCC4)c(C)o3)c2)s1	none (no result: Sm TGR block, AmpC detergent, AMA1 RON2 block, AmpC no deterg)
CCOC(=O)C1CCCN(C(=O)c2cnn(-c3nccc(-c4cc(C)sc4C)n3)c2C)C1 (centres undefined)	none (no result: Sm TGR block, AmpC detergent, AMA1 RON2 block, AmpC no deterg)
Cn1c(SCC(=O)N2CCCC2)nc2cccnc21	Sm TGR block 39.8µM
COc1ccc(N2CCN(c3oc(Cc4ccccc4)nc3C#N)CC2)cc1	AMA1 RON2 block 16.8µM, FMDV antiviral inconclusive
Cc1ccc(S(=O)(=O)C(CNC(=O)C(=O)NCCc2ccc(Cl)cc2)c2ccco2)cc1 (centres undefined)	Sm TGR block inconclusive (no result: AMA1 RON2 block, AmpC no deterg)
COc1ccc(CCNc2ncnc3c2cnn3-c2cc(Cl)ccc2C)cc1	FMDV antiviral 18µM (no result: AMA1 RON2 block, AmpC no deterg)
COc1ccc(-c2nc(CS(=O)CC(=O)NCCc3ccc(OC)c(OC)c3)c(C)o2)cc1 (centres undefined)	Sm TGR block inconclusive
CCOC(=O)c1ccc(NC(=O)C(CC)Sc2nc3ccncc3[nH]2)cc1 (centres undefined)	none (no result: AMA1 RON2 block, AmpC no deterg)
N#CC(C#N)=Cc1cc2ccccc2nc1N1CCCCC1	Sm TGR block 5µM
Fc1ccccc1CSc1nnc(-c2cnccn2)n1Cc1ccco1	AmpC detergent inconclusive
COc1ccc(C(C[N+](=O)[O-])c2c(C)cc3ccccn23)cc1 (centres undefined)	Sm TGR block 28.2µM
COc1ccccc1N1CCN(c2nc(CNC(=O)C3CCOC(C)(C)C3)nc3ccccc23)CC1 (centres undefined)	none (no result: Sm TGR block, AmpC detergent, AMA1 RON2 block, AmpC no deterg)
Cc1cc(OCC(=O)N(Cc2ccc(N(C)C)cc2)CC2CCCO2)ccc1Cl (centres undefined)	none (no result: AMA1 RON2 block, AmpC no deterg)
Cc1ccccc1N1C(=O)C2ON(c3ccccc3)C(c3ccco3)C2C1=O (centres undefined)	Sm TGR block 50µM
CC1=NN(c2ccccc2)C(=O)/C1=C\C=C\c1ccccc1	AMA1 RON2 block 6.31µM, FMDV antiviral 22.4µM
COc1ccc(CCNC(=S)NC(=O)c2ccc(Br)cc2)cc1OC	Sm TGR block inconclusive
Cc1ccc(Cl)cc1NC(=O)Cn1c(=O)n(CCC(=O)N2CCc3ccccc3C2)c(=O)c2ccccc21	none (no result: AMA1 RON2 block, AmpC no deterg)
Cn1nc(C(=O)NCc2cccc(Cl)c2)c2c1-c1ccccc1SC2	none (no result: AMA1 RON2 block, AmpC no deterg)
Cc1ccc(C(=O)c2ccccc2C(=O)OCC(=O)Nc2cccc([N+](=O)[O-])c2)cc1	none
Cc1ccc(N2C(=O)C3ON(c4ccccc4)C(c4ccncc4)C3C2=O)c(C)c1 (centres undefined)	Sm TGR block 50µM
CC(=O)c1c(C)[nH]c(C(=O)OCC(=O)Nc2ccc(C)cc2[N+](=O)[O-])c1C	AmpC detergent inconclusive, FMDV antiviral 5µM
CCc1nn(CC(=O)NCCc2ccc(OC)cc2OC)c(=O)c2cc3sccc3n12	none (no result: AMA1 RON2 block, AmpC no deterg)
O=C(Nc1nc2cc3c(cc2s1)OCCO3)C1=COCCO1	FMDV antiviral 3.98µM
COc1cc2cnc(-c3ccccc3)c(-c3cc(OC)c(OC)c(OC)c3)c2cc1OC	Sm TGR block 3.2µM
O=S(=O)(NCc1nnc2n1CCN(Cc1ccccc1Cl)CC2)c1ccccc1	none (no result: Sm TGR block, AmpC detergent, AMA1 RON2 block, AmpC no deterg)
COc1ccc(NC(=O)c2nc(S(=O)(=O)Cc3ccc(C)cc3)ncc2Cl)cc1	Sm TGR block inconclusive, FMDV antiviral inconclusive (no result: AMA1 RON2 block, AmpC no deterg)
O=C1c2ccccc2NC(c2ccc(-c3cccs3)o2)N1O (centres undefined)	Sm TGR block 32µM (no result: AMA1 RON2 block)
Cc1ccc(CNC(=O)c2sc3nc4n(c(=O)c3c2C)CCCCC4)cc1	none (no result: AMA1 RON2 block, AmpC no deterg)
O=C(NCC(c1cccs1)S(=O)(=O)c1cccs1)c1cccc(F)c1 (centres undefined)	Sm TGR block 20µM (no result: AMA1 RON2 block, AmpC no deterg)
